{"source": "PubChem BioAssay (NCATS)", "note": "Several values for one entry are separate records, joined by “and”; a condition that tells them apart may be missing. Equal values may be shown once. Inconclusive results are not listed. Activity calls are given as the source filed them. Calls follow the shape of the dose curve; as a rule, active = well fitted curve in the direction sought with a large enough effect; inconclusive = small, poorly fitted or top-dose-only effect, or another doubt; inactive = no such curve, though single readings can be large; an effect the other way counts as inactive or inconclusive. % is scaled to controls: 0 for no effect and ±100 for the full control effect."}
{"experiment": "qHTS Assay for Identifying Gametocytocidal Compounds (AID 743244);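 also: actives lower the fluorescent signal which means gametocytes are killed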", "conditions": "P. falciparum 3D7 stage III-V gametocytes, alamarBlue, 72 h; max response: hits give low values", "in_short": "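P. falciparum 3D7 stage III–V gametocytes (20,000 cells/well) were exposed to compounds for 72 h at 37 °C, 5% CO2. AlamarBlue was then added for 24 h; decreased resorufin fluorescence (Ex 525/Em 598 nm) indicated loss of viability.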"}
{"smiles": "Cc1nnc2n1-c1ccc(Cl)cc1C(c1ccccc1)=NC2", "max response": "35.3% (inactive)"}
{"smiles": "CCc1cc2c(s1)-n1c(C)nnc1CN=C2c1ccccc1Cl", "max response": "2.24% (inactive)"}
{"smiles": "[N-]=[N+]=CC(=O)OC[C@H](N)C(=O)O", "max response": "-0.674% (inactive)"}
{"smiles": "C[C@H](N)C(=O)c1ccccc1", "max response": "39.4% (inactive) and -13% (inactive)"}
{"smiles": "CCOC(=O)CC(SP(=S)(OC)OC)C(=O)OCC", "note": "(stereo not drawn)", "max response": "7.01% (inactive) and -6.6% (inactive)"}
{"smiles": "CCN(CC)CCc1c[nH]c2ccccc12", "max response": "14.8% (inactive)"}
{"smiles": "COP(=S)(OC)Oc1cc(Cl)c(Cl)cc1Cl", "max response": "-2.95% (inactive) and 7.49% (inactive)"}
{"smiles": "C[C@]1(O)CC[C@H]2[C@@H]3CCC4=CC(=O)CC[C@]4(C)[C@@]3(F)[C@@H](O)C[C@@]21C", "max response": "8.13% (inactive)"}
{"smiles": "O=C(Nc1ccc(Br)cc1)c1cc(Br)cc(Br)c1O", "max response": "3.6% (inactive)"}
{"smiles": "O=c1oc2ccccc2c(O)c1Cc1c(O)c2ccccc2oc1=O", "max response": "2.96% (inactive)"}
{"smiles": "CC1(C)C(C=C(Cl)Cl)C1C(=O)OC(C#N)c1cccc(Oc2ccccc2)c1", "note": "(stereo not drawn)", "max response": "-13.8% (inactive)"}
{"smiles": "NNc1ccccc1", "max response": "-4.92% (inactive)"}
{"smiles": "CC(C)C[C@H](CN)CC(=O)O", "max response": "2.29% (inactive)"}
{"experiment": "qHTS assay for cell viability of HEK293 cells (AID 743288); also: nearly all actives have a fitted effect of over 50% in size", "conditions": "ATP luminescence (CellTiter-Glo), 18 h, hits give low values", "in_short": "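Parental HEK293 cells were seeded at 2,000 cells/well, rested at least 5 h at 37 C, then exposed to compounds in DMSO for 18 h at 37 C. Viability was read as ATP-dependent luciferase luminescence after 30 min at room temperature.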"}
{"smiles": "CC(C)(C)c1ccc(O)cc1", "max response": "3.38% (inactive)"}
{"smiles": "Clc1ccc(C(c2ccc(Cl)cc2)C(Cl)(Cl)Cl)cc1", "max response": "-17.1% (inactive)"}
{"smiles": "COP(=S)(OC)SCN1C(=O)c2ccccc2C1=O", "max response": "-19.3% (inactive)"}
{"smiles": "O=C1c2ccccc2C(=O)C1C(=O)C(c1ccccc1)c1ccccc1", "max response": "-28.7% (inactive)"}
{"smiles": "Nc1nc(N)nc(NC2CC2)n1", "max response": "-3.61% (inactive)"}
{"smiles": "O=C1c2ccccc2C(=O)c2ccccc21", "max response": "-16.3% (inactive)"}
{"smiles": "CN1C[C@H](C(=O)N[C@]2(C)O[C@@]3(O)[C@@H]4CCCN4C(=O)[C@H](Cc4ccccc4)N3C2=O)C=C2c3cccc4[nH]cc(c34)C[C@H]21", "max response": "-13.1% (inactive) and -12.3% (inactive)"}
{"smiles": "[N-]=[N+]=CC(=O)OC[C@H](N)C(=O)O", "max response": "0.519% (inactive)"}
{"smiles": "Nc1ccc([As](=O)(O)O)cc1", "max response": "-4.94% (inactive)"}
{"smiles": "CCOC(=O)CC(SP(=S)(OC)OC)C(=O)OCC", "note": "(stereo not drawn)", "max response": "-11.8% (inactive) and -13% (inactive) and -16.1% (inactive)"}
{"smiles": "COP(=S)(OC)Oc1cc(Cl)c(Cl)cc1Cl", "max response": "-11.5% (inactive)"}
{"smiles": "C[C@]1(O)CC[C@H]2[C@@H]3CCC4=CC(=O)CC[C@]4(C)[C@@]3(F)[C@@H](O)C[C@@]21C", "max response": "-0.591% (inactive)"}
{"smiles": "CC1(C)C(C=C(Cl)Cl)C1C(=O)OC(C#N)c1cccc(Oc2ccccc2)c1", "note": "(stereo not drawn)", "max response": "-3.3% (inactive)"}
{"experiment": "qHTS assay for cell viability of the p53RE-bla HCT-116 cell line (AID 743292); also: nearly all actives have a fitted effect of over 55% in size; also: potency is read from the fitted curve at half-maximal effect", "conditions": "p53RE-bla HCT-116 viability, ATP luminescence, 16 h; series mostly up to 95 µM; activity change, negative = cytotoxicity: at the top concentration", "in_short": "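After plating at 4,000 cells per well and a 5 h rest at 37 C, HCT-116 cells carrying p53RE-bla received test chemicals in DMSO. Sixteen hours later at 37 C, CellTiter-Glo was added and luminescence recorded following 30 min at room temperature.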"}
{"smiles": "Clc1ccc(C(c2ccc(Cl)cc2)C(Cl)(Cl)Cl)cc1", "Potency": "50.1 µM (active)"}
{"smiles": "COP(=S)(OC)SCN1C(=O)c2ccccc2C1=O", "activity change, negative = cytotoxicity": "6.7% (inactive)"}
{"smiles": "O=C1c2ccccc2C(=O)C1C(=O)C(c1ccccc1)c1ccccc1", "activity change, negative = cytotoxicity": "0.325% (inactive)"}
{"smiles": "Nc1nc(N)nc(NC2CC2)n1", "activity change, negative = cytotoxicity": "-2.63% (inactive)"}
{"smiles": "O=C1c2ccccc2C(=O)c2ccccc21", "activity change, negative = cytotoxicity": "-2.02% (inactive)"}
{"smiles": "CN1C[C@H](C(=O)N[C@]2(C)O[C@@]3(O)[C@@H]4CCCN4C(=O)[C@H](Cc4ccccc4)N3C2=O)C=C2c3cccc4[nH]cc(c34)C[C@H]21", "Potency": "inactive"}
{"smiles": "[N-]=[N+]=CC(=O)OC[C@H](N)C(=O)O", "activity change, negative = cytotoxicity": "-2.4% (inactive)"}
{"smiles": "Nc1ccc([As](=O)(O)O)cc1", "activity change, negative = cytotoxicity": "-1.75% (inactive)"}
{"smiles": "CCOC(=O)CC(SP(=S)(OC)OC)C(=O)OCC", "note": "(stereo not drawn)", "Potency": "inactive"}
{"smiles": "COP(=S)(OC)Oc1cc(Cl)c(Cl)cc1Cl", "activity change, negative = cytotoxicity": "6.39% (inactive)"}
{"smiles": "C[C@]1(O)CC[C@H]2[C@@H]3CCC4=CC(=O)CC[C@]4(C)[C@@]3(F)[C@@H](O)C[C@@]21C", "activity change, negative = cytotoxicity": "8.63% (inactive)"}
{"smiles": "CC1(C)C(C=C(Cl)Cl)C1C(=O)OC(C#N)c1cccc(Oc2ccccc2)c1", "note": "(stereo not drawn)", "activity change, negative = cytotoxicity": "-5.71% (inactive)"}
